In paper PMC5540273 (PLoS ONE, 2017):

Assays:
Conditions in all cases: concentration: 1 μM, replicates: in singlicate; n = 1
PRKCQ = system: PRKCQ
PRKD1 = system: PRKD1
PRKD2 = system: PRKD2
PRKD3 = system: PRKD3
PRKG1 = system: PRKG1
PRKG2 = system: PRKG2
PRKR = system: T1, PRKR
T1 construct: gene EIF2AK2

PRKX = system: PRKX
PRP4 = system: PRP4
PYK2 = system: T2, PYK2
T2 construct: gene PTK2B

QSK = system: QSK
RAF1 = system: RAF1
RET = system: RET
RIOK1 = system: RIOK1
RIOK2 = system: RIOK2
RIOK3 = system: RIOK3
RIPK1 = system: RIPK1
RIPK2 = system: RIPK2
RIPK4 = system: RIPK4
RIPK5 = system: RIPK5
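Further: KINOMEscan kinase panel screen.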

Row | SMILES | %Inh (PRKCQ) [%] | %Inh (PRKD1) [%] | %Inh (PRKD2) [%] | %Inh (PRKD3) [%] | %Inh (PRKG1) [%] | %Inh (PRKG2) [%] | %Inh (PRKR) [%] | %Inh (PRKX) [%] | %Inh (PRP4) [%] | %Inh (PYK2) [%] | %Inh (QSK) [%] | %Inh (RAF1) [%] | %Inh (RET) [%] | %Inh (RIOK1) [%] | %Inh (RIOK2) [%] | %Inh (RIOK3) [%] | %Inh (RIPK1) [%] | %Inh (RIPK2) [%] | %Inh (RIPK4) [%] | %Inh (RIPK5) [%]
1 | COc1ccc(Nc2nccc(-c3cccc(NC(=O)c4cc5cc(F)ccc5[nH]4)c3)n2)cc1 [GSK1229782] | 12 | 10 | 11 | 24 | 10 | 0 | 10 | 46 | 66 | 21 | 3 | 13 | 14 | 72 | 3 | 50 | 22 | 17 | 0 | 25
2 | CN(C)CCN(C)C(=O)c1cc(-c2ccncc2)c(-c2ccc(Cl)c(O)c2)o1.Cl.Cl [SB-710397] | 3 | 0 | 57 | 12 | 0 | 0 | 0 | 0 | 60 | 12 | 0 | 87 | 24 | 37 | 0 | 0 | 0 | 59 | 14 | 0
3 | O=C(Nc1ccc2c(c1)OCO2)NC1CCN(c2ccnc(Nc3ccc(F)cc3)n2)C1 (stereo not shown) [GSK1379724] | 0 | 16 | 5 | 0 | 0 | 0 | 0 | 0 | 17 | 0 | 8 | 16 | 22 | 9 | 0 | 5 | 0 | 0 | 11 | 0
4 | CC(C)(C)c1ccc(C(=O)Nc2cn3cc(-c4cccnc4)ccc3n2)cc1 | 22 | 21 | 14 | 5 | 7 | 26 | 0 | 10 | 22 | 7 | 0 | 0 | 14 | 34 | 33 | 9 | 27 | 26 | 0 | 17
5 | Cl.c1ccc(-c2n[nH]cc2-c2ccnc(-c3ccc(CN4CCOCC4)cc3)c2)nc1 [GW776245] | 0 | 62 | 44 | 28 | 0 | 16 | 0 | 0 | 0 | 14 | 0 | 37 | 0 | 19 | 0 | 20 | 11 | 36 | 0 | 0
6 | Cn1ccc2ncnc(Oc3cccc(C(=O)Nc4ccccc4)c3)c21 | 0 | 0 | 9 | 0 | 3 | 0 | 0 | 0 | 5 | 0 | 0 | 5 | 14 | 38 | 0 | 23 | 0 | 15 | 18 | 0
7 | Cn1cncc1-c1ccc2ncnc(Nc3ccc(OCc4ccccc4)cc3)c2c1 [GW320571] | 16 | 26 | 5 | 15 | 26 | 0 | 0 | 4 | 0 | 34 | 16 | 13 | 0 | 32 | 26 | 15 | 18 | 93.1 | 0 | 0
8 | COc1cc(Nc2nccc(N3CCC(NC(=O)Nc4cc(C)ccc4C)C3)n2)cc(OC)c1OC (stereo not shown) [GSK1379762] | 0 | 0 | 0 | 37 | 0 | 0 | 0 | 41 | 43 | 3 | 0 | 19 | 25 | 60 | 6 | 34 | 4 | 8 | 18 | 0
9 | Fc1cc(Cl)ccc1Nc1ccnc2cc(I)ccc12 [GW551191] | 18 | 1 | 0 | 0 | 5 | 0 | 0 | 0 | 13 | 1 | 37 | 10 | 53 | 31 | 0 | 19 | 0 | 67 | 12 | 0
10 | Cn1ccc2ncnc(Oc3ccc(Nc4nc5ccccc5[nH]4)cc3)c21 | 0 | 44 | 8 | 0 | 0 | 0 | 0 | 3 | 25 | 41 | 0 | 0 | 0 | 0 | 0 | 0 | 0 | 0 | 0 | 0
11 | Cc1cccc(-c2nc(C)cc(Nc3ccncc3)n2)n1 [GSK257997] | 0 | 78 | 80 | 85 | 0 | 6 | 0 | 1 | 13 | 0 | 0 | 100 | 18 | 20 | 16 | 14 | 8 | 19 | 7 | 0
12 | O=C(Nc1n[nH]c2cc(-c3cccc(F)c3F)ccc12)C1CC1 [SB-733894] | 19 | 0 | 0 | 0 | 0 | 0 | 3 | 0 | 4 | 0 | 26 | 12 | 0 | 47 | 0 | 52 | 72 | 0 | 18 | 31
13 | Cc1ccc(-c2cc(-c3c[nH]nc3-c3ccccn3)ccn2)cc1 [GW684088] | 1 | 68 | 62 | 69 | 0 | 16 | 24 | 21 | 27 | 16 | 0 | 21 | 6 | 18 | 0 | 3 | 28 | 27 | 0 | 3
14 | O=C(O)COc1ncnc2cc(-c3ccc4[nH]ncc4c3)sc12 | 41 | 0 | 0 | 25 | 17 | 0 | 0 | 41 | 0 | 0 | 0 | 1 | 11 | 0 | 16 | 0 | 0 | 0 | 30 | 6
15 | Cc1cc(-c2ccc3c(c2)CC[C@@H](N[C@@H](C)c2ccccc2)C3)cnc1N.Cl [GW412617] | 36 | 18 | 21 | 0 | 9 | 0 | 0 | 12 | 0 | 12 | 0 | 19 | 0 | 44 | 85 | 32 | 50 | 15 | 13 | 7
16 | Cc1c(O)cccc1Nc1ccnc2ccc(C(F)(F)F)cc12.Cl [GW466413] | 0 | 0 | 0 | 0 | 5 | 0 | 0 | 0 | 4 | 0 | 3 | 23 | 24 | 34 | 2 | 0 | 3 | 21 | 0 | 0
17 | CN1C(=O)C(Nc2ccc(Cl)c(C(=O)O)c2)=C(c2ccc(Cl)cc2)C1=O [SB-404290] | 77 | 0 | 6 | 0 | 13 | 0 | 0 | 0 | 0 | 5 | 40 | 0 | 0 | 0 | 0 | 18 | 0 | 0 | 18 | 17
18 | Cc1cccc(-c2nc(Nc3ccncc3)c3ccccc3n2)n1 [GW855857] | 0 | 86 | 99 | 69 | 7 | 0 | 2 | 0 | 17 | 4 | 0 | 39 | 9 | 0 | 0 | 35 | 4 | 71 | 0 | 0
19 | Cc1cccc(-c2nc(Nc3cccc(C(N)=O)c3)c3ccccc3n2)n1 [GW876019] | 0 | 64 | 66 | 87 | 0 | 0 | 6 | 0 | 11 | 6 | 0 | 17 | 0 | 50 | 0 | 26 | 19 | 0 | 0 | 0
20 | O=C(Nc1n[nH]c2nc(-c3nccs3)c(Br)cc12)C1CCCC1 [SB-742609] | 4 | 0 | 0 | 0 | 2 | 0 | 5 | 0 | 13 | 9 | 0 | 25 | 0 | 2 | 0 | 0 | 0 | 4 | 21 | 1
21 | COC(=O)c1c(-c2ccccc2)c2cc(OC)ccc2c(=O)n1Cc1ccccc1 | 15 | 0 | 16 | 0 | 0 | 2 | 4 | 4 | 7 | 6 | 23 | 85 | 17 | 0 | 0 | 0 | 0 | 0 | 4 | 24
22 | Cl.NC(=O)c1cccc(Nc2nccc(Nc3ccc(Oc4cccc(Cl)c4)c(Cl)c3)n2)c1 [GW659008] | 0 | 0 | 6 | 0 | 0 | 3 | 0 | 15 | 18 | 15 | 9 | 0 | 3 | 37 | 21 | 23 | 27 | 95.8 | 72 | 0
23 | COc1ccc(CNC(=O)NC2CCN(c3ccnc(Nc4cc(OC)c(OC)c(OC)c4)n3)C2)cc1 (stereo not shown) [GSK1379748] | 0 | 0 | 0 | 0 | 0 | 11 | 14 | 17 | 43 | 0 | 0 | 0 | 0 | 35 | 0 | 32 | 17 | 16 | 28 | 48
24 | Cc1cccc(-c2nc(Nc3ccc4[nH]ncc4c3)c3ccccc3n2)n1 [GW857175] | 27 | 99.8 | 99.9 | 98.1 | 0 | 2 | 0 | 0 | 13 | 0 | 4 | 8 | 13 | 39 | 8 | 29 | 0 | 0 | 44 | 35
25 | Cl.Oc1ccc(-c2nc(-c3ccccc3)[nH]c2-c2ccncc2)cc1 [SB-428218] | 0 | 0 | 9 | 0 | 12 | 0 | 0 | 0 | 57 | 0 | 0 | 61 | 26 | 0 | 0 | 0 | 0 | 22 | 14 | 0
26 | Cc1cc(N2Cc3ccccc3C2)nc(Nc2ccc(S(=O)(=O)N3CCOCC3)cc2)n1.Cl [GSK1669917] | 0 | 0 | 0 | 0 | 0 | 0 | 0 | 0 | 16 | 0 | 2 | 0 | 0 | 24 | 0 | 25 | 0 | 0 | 98.9 | 6
27 | Cc1ccc(NC(=O)Nc2cccc(Cl)c2)cc1-c1ccc(C(=O)Nc2ccncc2)cc1 [GSK1398468] | 11 | 0 | 1 | 22 | 1 | 0 | 1 | 80 | 47 | 0 | 0 | 91.4 | 1 | 40 | 0 | 59 | 5 | 6 | 22 | 0
28 | COc1cc2ncn(-c3cc(OCC4CCCO4)c(C(N)=O)s3)c2cc1OC (stereo not shown) [GSK204607] | 0 | 0 | 0 | 0 | 0 | 0 | 13 | 10 | 4 | 0 | 0 | 0 | 0 | 77 | 0 | 94.5 | 5 | 7 | 0 | 0
29 | COC(=O)c1c(-c2ccccc2)c2cc(C(=O)O)ccc2c(=O)n1Cc1ccccc1 | 22 | 14 | 0 | 3 | 8 | 0 | 3 | 0 | 9 | 0 | 0 | 81 | 21 | 0 | 26 | 11 | 0 | 0 | 0 | 0
